Experimental findings from PubChem BioAssay AID2188 (Vanderbilt High Throughput Screening Facility, 2009) are described below.

Results with a measured potency or affinity are listed apart.

The assay has as its target Metabotropic glutamate receptor 2 (Rattus norvegicus) (UniProt P31421). The assay can be described thus: rat mGluR2 glutamate potency shift by compounds, selectivity assay for mGluR4 modulator project, cell-based (AID 2188). To be noted: mGluR2 cells, thallium flux, glutamate CRC + 10 uM compound; glutamate EC50 fold-shift by compound; at 10 µM; stronger effect = higher value.

Sequence of Metabotropic glutamate receptor 2 (Rattus norvegicus) (P31421 whole entry, looked up): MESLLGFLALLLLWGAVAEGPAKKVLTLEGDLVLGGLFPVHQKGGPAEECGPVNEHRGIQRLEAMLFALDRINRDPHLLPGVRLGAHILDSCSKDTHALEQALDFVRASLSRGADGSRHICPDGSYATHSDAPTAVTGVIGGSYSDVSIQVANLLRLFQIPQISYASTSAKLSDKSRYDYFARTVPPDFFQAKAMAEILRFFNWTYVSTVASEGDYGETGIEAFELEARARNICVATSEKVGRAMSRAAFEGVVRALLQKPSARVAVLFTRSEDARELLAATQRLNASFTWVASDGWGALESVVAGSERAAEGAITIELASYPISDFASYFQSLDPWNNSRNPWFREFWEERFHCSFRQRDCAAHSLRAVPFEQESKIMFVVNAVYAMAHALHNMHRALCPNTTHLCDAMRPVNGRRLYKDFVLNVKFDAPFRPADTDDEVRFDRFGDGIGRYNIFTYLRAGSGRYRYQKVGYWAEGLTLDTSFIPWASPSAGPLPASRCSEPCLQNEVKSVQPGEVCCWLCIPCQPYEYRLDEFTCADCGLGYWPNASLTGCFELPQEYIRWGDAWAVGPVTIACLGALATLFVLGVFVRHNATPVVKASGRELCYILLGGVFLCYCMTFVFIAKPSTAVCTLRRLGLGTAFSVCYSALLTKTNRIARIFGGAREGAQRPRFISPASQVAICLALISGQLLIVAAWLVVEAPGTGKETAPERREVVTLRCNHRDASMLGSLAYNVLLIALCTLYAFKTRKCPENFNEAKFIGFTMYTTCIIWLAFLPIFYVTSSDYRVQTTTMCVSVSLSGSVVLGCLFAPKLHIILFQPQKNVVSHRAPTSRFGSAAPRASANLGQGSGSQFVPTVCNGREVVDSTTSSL

With `O=C(Nc1cccc(Cl)c1)c1ccccn1`, the fold shift was found to be 1.87.
Take `O=C(Nc1ccc(N2C(=O)C3[C@H]4C=C[C@H](C4)[C@H]3C2=O)c(Cl)c1)c1ccccn1` (some centres not stated): the fold shift is 1.05.
